# “And” between values parts separate entries of the source, which are not always exact repeats. Equal entries are not always repeated. In all, about 5,500 compounds went through this assay and about 2,000 (36%) were called active. Not shown: some 18% with an inconclusive outcome. Cut-off read from the data, not from the text of the source: active = normalized growth mostly below about 0.91 (no sharp cut-off); inconclusive = no clear call, values can overlap the other calls; inactive = mostly above about 0.92. Some of the results follow.
# Experiment: chemical genetic growth profiling, strain panel (AID 1159580);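 note: tested at 20 µM; growth read once vehicle control cultures reached saturation at 30 °C; 1 = growth at the plate median or of vehicle wells; lower values mean less growth of the strain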
# Conditions: S. cerevisiae deletion strains, growth OD
structure (smiles),measurement,setting,value
CC/C(=C(\c1ccccc1)c1ccc(OCCN(C)C)cc1)c1ccccc1,normalized growth,"locus YAL013W, strain DEP1, stronger effect = lower value",0.0667 (active)
same,normalized growth,"locus YAL021C, strain ccr4, stronger effect = lower value",0.0669 (active)
same,normalized growth,"locus YAL026C, strain drs2, stronger effect = lower value",0.0635 (active)
same,normalized growth,"locus YAL030W, strain snc1, stronger effect = lower value",0.0686 (active)
same,normalized growth,"locus YAL040C, strain CLN3, stronger effect = lower value",1.04 (inactive)
same,normalized growth,"locus YBL061C, strain skt5, stronger effect = lower value",0.072 (active)
same,normalized growth,"locus YBR009C, strain hhf1, stronger effect = lower value",0.0625 (active)
same,normalized growth,"locus YBR021W, strain FUR4, stronger effect = lower value",0.0845 (active)
same,normalized growth,"locus YBR023C, strain chs3, stronger effect = lower value",0.0749 (active)
same,normalized growth,"locus YBR171W, strain sec66, stronger effect = lower value",0.383 (active)
same,normalized growth,"locus YBR229C, strain ROT2, stronger effect = lower value",0.0463 (active)
same,normalized growth,"locus YBR231C, strain swc5, stronger effect = lower value",0.0729 (active)
same,normalized growth,"locus YBR279W, strain paf1, stronger effect = lower value",0.122 (active)
same,normalized growth,"locus YCL011C, strain gbp2, stronger effect = lower value",0.0716 (active)
same,normalized growth,"locus YCL016C, strain dcc1, stronger effect = lower value",0.122 (active)
same,normalized growth,"locus YCL029C, strain bik1, stronger effect = lower value",0.0615 (active)
same,normalized growth,"locus YCL061C, strain MRC1 (second series), stronger effect = lower value",0.311 (active)
same,normalized growth,"locus YCL069W, strain vba3, stronger effect = lower value",0.0995 (active)
same,normalized growth,"locus YCR088W, strain abp1, stronger effect = lower value",0.0758 (active)
same,normalized growth,"locus YDL005C, strain med2, stronger effect = lower value",0.382 (active)
same,normalized growth,"locus YDL035C, strain GPR1, stronger effect = lower value",0.0496 (active)
same,normalized growth,"locus YDL040C, strain nat1, stronger effect = lower value",0.312 (active)
same,normalized growth,"locus YDL074C, strain BRE1, stronger effect = lower value",0.0746 (active)
same,normalized growth,"locus YDL101C, strain DUN1, stronger effect = lower value",0.0532 (active)
same,normalized growth,"locus YDL134C, strain PPH21, stronger effect = lower value",0.0467 (active)
same,normalized growth,"locus YDL185W, strain tfp1, stronger effect = lower value",0.606 (active)
same,normalized growth,"locus YDL192W, strain arf1, stronger effect = lower value",0.062 (active)
same,normalized growth,"locus YDR001C, strain nth1, stronger effect = lower value",0.0956 (active)
same,normalized growth,"locus YDR069C, strain doa4, stronger effect = lower value",0.068 (active)
same,normalized growth,"locus YDR101C, strain arx1, stronger effect = lower value",0.0613 (active)
same,normalized growth,"locus YDR137W, strain rgp1, stronger effect = lower value",0.461 (active)
same,normalized growth,"locus YDR150W, strain NUM1, stronger effect = lower value",0.0558 (active) and 0.416 (active)
same,normalized growth,"locus YDR159W, strain sac3, stronger effect = lower value",0.0992 (active)
same,normalized growth,"locus YDR162C, strain NBP2, stronger effect = lower value",0.046 (active)
same,normalized growth,"locus YDR195W, strain ref2",0.166 (active)
same,normalized growth,"locus YDR297W, strain sur2, stronger effect = lower value",0.0894 (active)
same,normalized growth,"locus YDR318W, strain mcm21, stronger effect = lower value",0.0655 (active)
same,normalized growth,"locus YDR334W, strain swr1, stronger effect = lower value",0.0759 (active)
same,normalized growth,"locus YDR335W, strain msn5, stronger effect = lower value",0.103 (active)
same,normalized growth,"locus YDR363W, strain ESC2, stronger effect = lower value",0.174 (active)
same,normalized growth,"locus YDR388W, stronger effect = lower value",0.0557 (active)
same,normalized growth,"locus YDR392W, strain spt3, stronger effect = lower value",0.0847 (active)
same,normalized growth,"locus YDR502C, strain sam2, stronger effect = lower value",0.0692 (active)
same,normalized growth,"locus YEL003W, strain gim4, stronger effect = lower value",0.127 (active)
same,normalized growth,"locus YEL037C, strain rad23, stronger effect = lower value",0.093 (active)
same,normalized growth,"locus YEL061C, strain CIN8 (second series), stronger effect = lower value",0.243 (active)
same,normalized growth,"locus YEL061C, strain CIN8, stronger effect = lower value",0.0479 (active)
same,normalized growth,"locus YER002W, strain NOP16, stronger effect = lower value",1.02 (inactive)
same,normalized growth,"locus YER015W, strain faa2, stronger effect = lower value",0.117 (active)
same,normalized growth,"locus YER016W, strain bim1, stronger effect = lower value",0.164 (active)
same,normalized growth,"locus YER110C, stronger effect = lower value",0.072 (active)
same,normalized growth,"locus YER111C, strain swi4, stronger effect = lower value",0.372 (active)
same,normalized growth,"locus YER155C, strain BEM2 (second series), stronger effect = lower value",0.668 (active)
same,normalized growth,"locus YER155C, strain BEM2, stronger effect = lower value",0.0653 (active)
same,normalized growth,"locus YER167W, strain BCK2, stronger effect = lower value",0.05 (active)
same,normalized growth,"locus YFR010W, strain ubp6, stronger effect = lower value",0.0799 (active)
same,normalized growth,"locus YGL078C, strain dbp3, stronger effect = lower value",0.901 (active)
same,normalized growth,"locus YGL086W, strain mad1, stronger effect = lower value",0.0577 (active)
same,normalized growth,"locus YGL167C, strain pmr1, stronger effect = lower value",0.196 (active)
same,normalized growth,"locus YGL173C, strain kem1, stronger effect = lower value",0.168 (active)
same,normalized growth,"locus YGL227W, strain vid30, stronger effect = lower value",0.143 (active)
same,normalized growth,"locus YGL240W, strain doc1, stronger effect = lower value",0.436 (active)
same,normalized growth,"locus YGL248W, strain PDE1, stronger effect = lower value",0.0453 (active)
same,normalized growth,"locus YGL253W, strain hxk2, stronger effect = lower value",0.0687 (active)
same,normalized growth,"locus YGR078C, strain PAC10, stronger effect = lower value",0.0556 (active) and 0.48 (active)
same,normalized growth,"locus YGR135W, strain pre9, stronger effect = lower value",0.0678 (active)
same,normalized growth,"locus YGR229C, strain SMI1, stronger effect = lower value",0.061 (active) and 0.0615 (active)
same,normalized growth,"locus YGR252W, strain gcn5, stronger effect = lower value",0.155 (active)
same,normalized growth,"locus YHR013C, strain ard1, stronger effect = lower value",0.174 (active)
same,normalized growth,"locus YHR027C, strain rpn1, stronger effect = lower value",0.102 (active)
same,normalized growth,"locus YHR030C, strain SLT2, stronger effect = lower value",0.0499 (active) and 0.883 (inactive)
same,normalized growth,"locus YHR079C, strain IRE1 (second series), stronger effect = lower value",0.0574 (active)
same,normalized growth,"locus YHR079C, strain IRE1, stronger effect = lower value",0.883 (inactive)
same,normalized growth,"locus YHR094C, strain hxt1, stronger effect = lower value",0.059 (active)
same,normalized growth,"locus YHR129C, strain ARP1, stronger effect = lower value",0.0531 (active)
same,normalized growth,"locus YHR142W, strain chs7, stronger effect = lower value",0.0883 (active)
same,normalized growth,"locus YHR200W, strain rpn10, stronger effect = lower value",0.0609 (active)
same,normalized growth,"locus YIL066C, strain RNR3, stronger effect = lower value",0.0471 (active)
same,normalized growth,"locus YIL073C, strain SPO22, stronger effect = lower value",0.158 (active)
same,normalized growth,"locus YIL125W, strain kgd1, stronger effect = lower value",0.91 (active)
same,normalized growth,"locus YIR030C, strain dcg1, stronger effect = lower value",0.0575 (active)
same,normalized growth,"locus YJL092W, strain hpr5, stronger effect = lower value",0.0913 (active)
same,normalized growth,"locus YJL095W, strain BCK1 (second series), stronger effect = lower value",0.0594 (active)
same,normalized growth,"locus YJL095W, strain BCK1, stronger effect = lower value",0.0507 (active) and 0.883 (inactive)
same,normalized growth,"locus YJL115W, strain asf1, stronger effect = lower value",0.155 (active)
same,normalized growth,"locus YJL129C, strain trk1, stronger effect = lower value",0.159 (active)
same,normalized growth,"locus YJL134W, strain LCB3, stronger effect = lower value",0.0479 (active)
same,normalized growth,"locus YJL154C, strain vps35, stronger effect = lower value",0.078 (active)
same,normalized growth,"locus YJL164C, strain tpk1, stronger effect = lower value",0.0754 (active)
same,normalized growth,"locus YJL166W, strain qcr8, stronger effect = lower value",0.0964 (active)
same,normalized growth,"locus YJL168C, strain set2, stronger effect = lower value",0.057 (active)
same,normalized growth,"locus YJL187C, strain SWE1 (second series), stronger effect = lower value",0.046 (active)
same,normalized growth,"locus YJR043C, strain POL32, stronger effect = lower value",0.0587 (active)
same,normalized growth,"locus YJR066W, strain TOR1, stronger effect = lower value",0.888 (inactive)
same,normalized growth,"locus YJR075W, strain HOC1, stronger effect = lower value",0.0611 (active) and 0.54 (active)

# — PubChem BioAssay AID1159580 (chemical genetic matrix, 2015)
